# In PubChem BioAssay AID1851 (National Center for Advancing Translational Sciences (NCATS), 2009):
# About 5,100 (32%) of roughly 16,000 compounds were called active. Not shown: some 25% with an inconclusive outcome. Calls follow the shape of the dose curve; as a rule, active = well fitted curve in the direction sought with a large enough effect; inconclusive = small, poorly fitted or top-dose-only effect, or effect the other way; inactive = no such curve, though single readings can be large or run the other way. The list shows a part of the results.
# Biological target: Cytochrome P450 3A4 (Homo sapiens) (UniProt P08684)
# Sequence (P08684 whole entry, looked up): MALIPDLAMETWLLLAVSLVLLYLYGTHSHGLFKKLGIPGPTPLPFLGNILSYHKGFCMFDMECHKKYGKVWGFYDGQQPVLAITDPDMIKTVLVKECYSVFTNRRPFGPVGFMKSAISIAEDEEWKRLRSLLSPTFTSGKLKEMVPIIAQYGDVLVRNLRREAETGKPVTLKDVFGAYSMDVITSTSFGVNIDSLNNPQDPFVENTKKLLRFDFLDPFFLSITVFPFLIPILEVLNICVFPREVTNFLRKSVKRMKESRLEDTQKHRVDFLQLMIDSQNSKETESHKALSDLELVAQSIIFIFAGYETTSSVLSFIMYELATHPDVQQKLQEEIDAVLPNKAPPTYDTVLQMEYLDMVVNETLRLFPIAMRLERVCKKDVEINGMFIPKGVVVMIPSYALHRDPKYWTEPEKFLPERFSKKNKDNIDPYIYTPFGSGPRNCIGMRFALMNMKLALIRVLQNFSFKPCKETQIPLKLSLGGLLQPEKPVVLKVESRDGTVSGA
# Assay: Cytochrome panel assay with activity outcomes
# Conditions: recombinant CYP, pro-luciferin dealkylation, luminescence, p450-cyp3a4; series mostly up to 57.1 µM; activity, negative = inhibition: at the top concentration
# % is scaled to controls: 0 for no effect and ±100 for the full control effect.
SMILES,AC50,"activity, negative = inhibition"
C=CCn1c(=O)c2c(nc(Br)n2Cc2ccccc2Cl)n(C)c1=O,0.794 µM (active),–
O=C(CCN1C(=O)C2C3C=CC(C3)C2C1=O)Nc1c(F)cccc1F (stereo not drawn),3.98 µM (active),–
Cc1ccc(OCCNC(=O)c2cncc(Br)c2)cc1C,7.08 µM (active),–
C[C@@H](c1ccccc1)N1C(=O)[C@H]2[C@@H]3[C@H](O)C=CC(=O)[C@H]3CC[C@H]2C1=O,–,-17.4% [at 11.4 µM] (inactive)
Fc1ccccc1NC(=S)NCCc1ccccc1,12.6 µM (active),–
Brc1ccc(-c2nnc(-c3ccccc3)c(N3CCSCC3)n2)cc1,–,-22.4% (inactive)
N#Cc1cccc(NC(=O)N2CC[C@@]3(CCCN(S(=O)(=O)c4ccccc4)C3)C2)c1,3.16 µM (active),–
Cc1cccc(N2CCN(CC(=O)Nc3ccc(-n4cnnn4)cc3)CC2)c1C,inactive,–
Cc1noc(C)c1-c1cc(N2CCN(C)CC2)ncn1,–,40.2% (inactive)
O=C(CN1CCN(S(=O)(=O)c2ccc(F)cc2)CC1)Nc1ccc(Cl)c(C(F)(F)F)c1,5.01 µM (active),–
COc1ccc(NC(=O)CSc2nc(C)c3c(c2C#N)CCCC3)cc1,17.8 µM (active),–
O=C(Nc1ccc(Cl)cc1Cl)c1cccc(N2C(=O)C=CC2=O)c1,1.26 µM (active),–
Nc1nc(-c2cc(-c3cccc4ccccc34)nc(N)n2)cc(-c2cccc3ccccc23)n1,–,6.26% [at 11.4 µM] (inactive)
COc1ccccc1/C=C/C(=O)c1c2c(c(C)[nH]c1=O)CCCC2,3.98 µM (active),–
c1ccc(CSc2nnc(-c3sccc3-n3cccc3)o2)cc1,15.8 µM (active),–
CCOC(=O)c1ccccc1NC(=O)/C(C)=C/C(=O)O,–,-19.6% (inactive)
Cn1cc(C(=O)c2cccc(Cl)c2Cl)cc1C(=O)O,–,10.6% (inactive)
Cc1ccc(N2C(=O)c3n[nH]c(C)c3C2c2ccccn2)cc1 (stereo not drawn),14.1 µM (active),–
Cc1ccc(OCCCN2C(=O)C(=O)c3cccc(C)c32)cc1,15.8 µM (active),–
N[C@H](CCC(=O)NCS(=O)(=O)O)C(=O)O,–,-6.84% (inactive)
O=S(=O)(Nc1ccc2oc(-c3ccccc3)nc2c1)c1ccccc1,–,-16% [at 2.29 µM] (inactive)
COc1ccccc1C1=NOC(COC(=O)c2ccc3ccccc3n2)C1 (stereo not drawn),17.8 µM (active),–
CC(C)(C)c1nc(SCC(=O)Nc2ccc3c(c2)OCCO3)c2ccccc2n1,7.08 µM (active),–
Cc1noc(COc2ccc(OCc3nc(C)no3)cc2)n1,–,-5.47% (inactive)
O=S(=O)(O)c1cc(O)c2c(N=Cc3ccccc3O)cc(S(=O)(=O)O)cc2c1,–,0.658% [at 11.4 µM] (inactive)

SMILES,AC50,"activity, negative = inhibition"
O=C(CSc1cccc2cccnc12)OCC(=O)c1ccccc1,–,10.1% [at 2.29 µM] (inactive)
O=C(CCC(=O)OCc1ccc(C(=O)Oc2ccccc2)cc1)Nc1cccc2ccccc12,–,-4.93% (inactive)
O=C(O)c1ccc(C(=O)c2ccccc2)c(C(=O)O)c1,–,-42.2% [at 11.4 µM] (inactive)
Cc1cc(C)c2c(-n3cccc3)n[nH]c2n1,–,12.8% (inactive)
COc1ncc2ncc(=O)n(C3CC3)c2n1,–,-9.36% (inactive)
C[N+](C)(C)c1ccc([C@H](N)C(=O)O)cc1,–,1.95% [at 11.4 µM] (inactive)
CCCCNC(=O)CSc1nc2ccccc2c(=O)n1CCNC(C)=O,25.1 µM (active),–
O=C1NC(c2cccc([N+](=O)[O-])c2)=CCN1c1ccccc1O,–,-24.7% (inactive)
Cc1ccc(S(=O)(=O)CCc2nnc(NC(=O)COc3cccc(C)c3)s2)cc1,2.82 µM (active),–
N#C/C(=C\Nc1ccccn1)C(=O)C1CC1,–,-9.43% [at 11.4 µM] (inactive)
CN(C)c1ncc2nc(CCc3ccccc3)c(=O)n(-c3ccccc3)c2n1,6.31 µM (active),–
Cc1cc(Cl)ccc1Oc1ncc(-c2ccc(Cl)cc2)cn1,7.08 µM (active),–
CC(C)NC(=O)c1ccc(-c2cccc(C(F)(F)F)c2)o1,–,2.51% (inactive)
COc1cccc(Cn2c(=O)cnc3cnc(N4CCN(C)CC4)nc32)c1,15.8 µM (active),–
CCOC(=O)c1cc2sc(C)cc2n1CC(=O)N1CCN(C(=O)c2ccco2)CC1,14.1 µM (active),–
CCn1c2ccccc2c2cc(NC(=O)CSc3nnc(-c4ccc(OC)c(OC)c4)n3N)ccc21,1 µM (active),–
C[C@H](Nc1ncnc2sc3c(c12)CCC3)C(=O)O,–,-10.2% (inactive)
Cc1ccc(NC(=S)N2CCN(CCN3C(=O)c4cccc5cccc(c45)C3=O)CC2)cc1,4.47 µM (active),–
Cc1nc(-c2cccnc2)sc1C(=O)Nc1ccc(Cl)cc1,14.1 µM (active),–
O=C(OCC1CC(c2ccccc2)=NO1)c1ccc(Cl)cc1 (stereo not drawn),–,-4.52% (inactive)
Cc1cccc(-c2nsc(SCC(=O)Nc3nccs3)n2)c1,3.55 µM (active),–
CCn1c2ccc(Cl)cc2c2nc3ccccc3nc21,15.8 µM (active),–
COc1ccc(C(=O)N2CCC3(CCN(C(=O)Nc4cccc(F)c4)CC3)CC2)cc1,–,-6.15% (inactive)
CCOC(=O)c1cnc2cc(-c3ccc(C(C)(C)C)cc3)nn2c1N,–,7.33% (inactive)
COC(=O)[C@@]1(Cc2ccc(F)cc2)[C@@H]2[C@@H](CC(=O)[C@H]2CC(=O)C(=O)N2CCCC2)CN1C(=O)c1ccccc1,1.58 µM (active),–

SMILES,AC50,"activity, negative = inhibition"
CC(C)CNC(=O)O,–,-6.31% [at 11.4 µM] (inactive)
O=C(O)Cn1ccnc1[N+](=O)[O-],–,1.73% [at 11.4 µM] (inactive)
COc1ccc2[nH]cc(CCNc3ncnc4ccc(-c5cccc(C#N)c5)cc34)c2c1,2.51 µM (active),–
CC1Cc2ccccc2N1C(=O)c1cc2c(=O)n3ccccc3nc2n1C (stereo not drawn),–,-16.7% (inactive)
CC1CCC(C(C)C)C(OCC(O)CN2CCN(Cc3ccccc3)CC2)C1 (stereo not drawn),–,-17.1% (inactive)
O=C(O)CCCC[C@H]1CCSS1,–,19.8% (inactive)
Cc1ccc(N2C(=O)C(Cl)=C(NCc3ccccc3)C2=O)c(C)c1,inactive,–
CC[N+](CC)(CC(=O)Nc1c(C)cccc1C)Cc1ccccc1,–,-19.7% [at 25.6 µM] (inactive)
O=C(Nc1cccc(F)c1)N1CC2(CCN(S(=O)(=O)c3ccccc3)CC2)C1,–,-16.5% (inactive)
Cc1ccc(C)c(Cn2c(C(=O)OC(C)C)cc3c2ccn3C)c1,7.94 µM (active),–
COc1ccc(CNc2ccnc(-c3ccccc3Cl)n2)c(OC)c1,3.16 µM (active),–
COc1ccccc1CCn1c(=O)c(-c2cn(C)c3ccccc23)nc2cncnc21,2.51 µM (active),–
COc1ccccc1CNc1ccnc(-c2ccc3c(c2)OCO3)n1,1.58 µM (active),–
NCCCCC(=O)O,–,-3.14% (inactive)
CC(C)n1nnnc1SCC(=O)NCc1ccc2c(c1)OCO2,0.891 µM (active),–
COc1ccc2cc3cc(C(=O)Nc4ccc5c(c4)OCO5)oc3nc2c1,0.355 µM (active),–
CCCCC(=O)Nc1sc2c(c1C(=O)OCC)CCC(C=O)=C2Cl,15.8 µM (active),–
COc1ccc(CCn2c(C)cc(C(=O)CSc3nc(N)cc(=O)[nH]3)c2C)cc1,2.51 µM (active),–
CN(C)CCn1c(C(=O)O)cc2ccccc21,–,6.42% (inactive)
CCOc1ccc(-c2c[n+](=O)c3c(n2[O-])CCCC3)c(OCC)c1,–,1.52% (inactive)
O=S(=O)(NCc1cccnc1)c1ccc(Cl)nc1,–,5.89% [at 2.29 µM] (inactive)
CN1CCc2cc(NC(=O)Nc3cccnc3)ccc21,12.6 µM (active),–
Oc1ccccc1C1Nc2cccc3cccc(c23)N1,–,21.6% (inactive)
COc1ccc(Nc2ncc3nc(-c4cccs4)c(=O)n(Cc4cccc(OC)c4)c3n2)cc1,–,-22.2% (inactive)
C=CCSc1ncccc1C(=O)NCc1ccc(C)cc1,11.2 µM (active),–

SMILES,AC50,"activity, negative = inhibition"
CN(C)C(=O)c1ccc(-c2cncnc2NCc2ccccc2)cc1,2.51 µM (active),–
O=C(NC1CCCCC1)C(Cc1ccccc1)N1C(=O)C2C3CCC(C3)C2C1=O (stereo not drawn),8.91 µM (active),–
CN1C(=O)/C(=C\c2ccccc2)Sc2ccc(C(=O)N3CCN(c4ccccn4)CC3)cc21,14.1 µM (active),–
Cc1cc(=O)c2ccccc2[nH]1,–,5.16% (inactive)
CC(C)=C[C@H]1[C@@H](COC(=O)c2ccccc2Cl)C1(C)C,–,-18.7% [at 11.4 µM] (inactive)
O=CN1CCN(C[C@H](O)CN2CCCCC2)CC1,–,-4.95% [at 11.4 µM] (inactive)
C[C@@H](C(=O)Cc1ccc2ccccc2c1)[C@@H]1C[C@@]1(C)[C@@H](NP(=O)(c1ccccc1)c1ccccc1)c1ccccc1,1 µM (active),–
N[C@H](Cn1ccc(=O)n(Cc2ccccc2C(=O)O)c1=O)C(=O)O,–,3.96% (inactive)
COCCn1c(=O)c(C)nc2cncnc21,12.6 µM (active),–
CC(C)NCCOCCSc1ccc(Cl)cc1,–,-10.4% (inactive)
O=C(O)c1cccc(OCCO)c1,–,-12.1% [at 11.4 µM] (inactive)
CCN1C(=O)C=CC1=O,–,3.37% (inactive)
COc1c(NC(C)=O)c2ccccc2c2ccccc12,–,-28.7% [at 11.4 µM] (inactive)
CN(C)Cc1ccc(-c2cc3onc(-c4ccccc4)c3c(=O)n2C)cc1,–,8.36% [at 11.4 µM] (inactive)
NNC(=O)CCSc1ccccc1,3.98 µM (active),–
Cn1c(=O)c2[nH]c(C3CCCC3)nc2n(C)c1=O,–,-5.26% (inactive)
COc1cccc(NC(=S)NNC(=O)C(C)n2nc(C)c([N+](=O)[O-])c2C)c1 (stereo not drawn),–,-29.4% [at 2.29 µM] (inactive)
CN(C)c1ccc(-c2nccc(NCc3ccccc3)n2)cc1,7.94 µM (active),–
CCC(C)(C)n1nnnc1C(C(C)C)N(Cc1ccco1)Cc1cc2cc3c(cc2[nH]c1=O)OCO3 (stereo not drawn),1 µM (active),–
CC(C)n1cc(/C=C2/SC(=O)N(CC(=O)Nc3ccc4c(c3)OCO4)C2=O)c2ccccc21,0.316 µM (active),–
Cc1nc2sccn2c(=O)c1Cl,–,-1.16% (inactive)
CS(=O)(=O)N1CCC2(CC1)CN(Cc1cc(C(F)(F)F)cc(C(F)(F)F)c1)C2,–,-22.2% (inactive)
Cc1ncc(CSC(=N)N)n1Cc1ccccc1,–,6.78% [at 11.4 µM] (inactive)
